Where “and” joins values, the source holds several entries; their conditions need not be identical. Identical values can stand only once. Counter-ions that a name gives are not always drawn.
How the values were obtained:
Assay in all cases: cell viability relative to vehicle control; higher = less cytotoxic
Details in all cases: 10 µM
K562 = system: K562
Method in brief: (§1)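 Screening covered the Selleck bioactive, kinase and epigenetic probe libraries, less identity-inconsistent compounds, on CRISPR-edited mutant clones and isogenic wild-type clones of four leukaemia lines. Cells, at 2000 per well in 50 µL medium, received a single 10 µM acoustically dispensed dose. After 48 h the supernatant was removed and CellTiter-Glo luminescence was read. Viability was analysed in Genedata Screener as percent of the on-plate vehicle control.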

MARIMO = system: MARIMO
Method in brief: as §1

MOLM14 = system: MOLM14
Method in brief: as §1

OCI-AML2 = system: OCI-AML2
Method in brief: as §1

Compound | cell viability (K562; SRSF2 genotype: SRSF2 P95H/wt) | cell viability (K562; SRSF2 genotype: SRSF2 wt/wt) | cell viability (MARIMO; SRSF2 genotype: SRSF2 P95H/wt) | cell viability (MARIMO; SRSF2 genotype: SRSF2 wt/wt) | cell viability (MOLM14; SRSF2 genotype: SRSF2 P95H/wt) | cell viability (MOLM14; SRSF2 genotype: SRSF2 wt/wt) | cell viability (OCI-AML2; SRSF2 genotype: P95H/wt) | cell viability (OCI-AML2; SRSF2 genotype: wt/wt)
CC=C(C)C(=O)O [S3803 Angelic acid.cdx] | 106% and 99.5% | 103% | 106% | 108% | 104% | 100% | 103% | 108%
COc1cc2c(cc1OC)CN(C(=O)/C=C/c1c(-c3ccccc3)n(C)c3ncccc13)CC2 | 63.9% and 81.1% | 71.3% | 69.1% | 70.5% | 47.7% | 44.2% | 51.6% | 49%
N[C@@]1(C(=O)O)CS(=O)(=O)[C@H]2[C@H](C(=O)O)[C@H]21 | 104% and 109% | 115% | 107% | 105% | 109% | 113% | 113% | 98.1%
Nc1nc(N)c2nc(-c3cccc(O)c3)c(-c3cccc(O)c3)nc2n1 | 95% and 105% | 88.6% | 111% | 101% | 108% | 107% | 98.5% | 91.4%
CC(C)NCC(O)c1ccc(NS(C)(=O)=O)cc1 (stereo not drawn) [Sotalol HCl] | 106% and 102% | 95.7% | 101% | 109% | 104% | 102% | 106% | 102%
C[C@@H]1O[C@@H](O[C@H]2[C@H](O[C@H]3CC[C@@]4(C)[C@@H](CC[C@]5(C)[C@@H]4CC=C4[C@@H]6CC(C)(C)CC[C@]6(C(=O)O[C@@H]6O[C@H](CO[C@@H]7O[C@H](CO)[C@@H](O)[C@H](O)[C@H]7O)[C@@H](O)[C@H](O)[C@H]6O)CC[C@]45C)[C@]3(C)CO)OC[C@H](O)[C@@H]2O)[C@H](O)[C@H](O[C@@H]2O[C@H](CO)[C@@H](O[C@@H]3O[C@H](CO)[C@@H](O)[C@H](O)[C@H]3O)[C@H](O)[C@H]2O)[C@H]1O [Macranthoidin B] | 86.7% and 84.6% | 85% | 83.6% | 94.2% | 86% | 86.6% | 91.4% | 86%
C=C[C@](C)(O)CC[C@@H]1[C@@]2(C)CCCC(C)(C)[C@@H]2CC[C@@]1(C)O [Sclareol] | 93.2% and 93.5% | 95.6% | 94.5% | 94.3% | 106% | 103% | 89.2% | 85.1%
CN1CCN(CCCN2c3ccccc3Sc3ccc(C(F)(F)F)cc32)CC1 [Trifluoperazine 2HCl] | 25.7% and 36.9% | 46.2% | 52.5% | 50.8% | 45.9% | 58.7% | 47.6% | 46.7%
Nc1[nH]cnc2ncnc1-2 [Adenine hydrochloride] | 127% and 120% | 105% | 98.5% | 111% | 105% | 108% | 114% | 118%
Nc1[nH]cnc2ncnc1-2 [Adenine sulfate] | 108% and 94.6% | 99.3% | 94.7% | 103% | 93.5% | 99.7% | 102% | 112%
O=c1c(-c2ccc(O[C@@H]3O[C@H](CO)[C@@H](O)[C@H](O)[C@H]3O)cc2)coc2cc(O)cc(O)c12 [Sophoricoside] | 104% and 106% | 116% | 106% | 103% | 100% | 104% | 109% | 105%
Cc1ncc(COP(=O)(O)O)c(C=O)c1O [Pyridoxal 5-phosphate monohydrate] | 97.8% and 103% | 101% | 91.2% | 107% | 99.2% | 102% | 101% | 101%
O=C1C=C2C=C[C@@H](O)[C@H](O)[C@H]2O1 [Griffonilide] | 101% | 96.4% | 98.7% | 104% | 99.3% | 97.2% | 103% | 100%
CCn1nc(C2CCN(C(=O)CCO)CC2)nc1-c1cnc(N)c(-c2nnc(C(C)(C)C)o2)n1 | 97.5% and 109% | 104% | 57.5% | 50.7% | 38.2% | 50.8% | 21.3% | 34.6%
O=C(C1CCCCC1)N1CC(=O)N2CCc3ccccc3C2C1 (stereo not drawn) [Praziquantel (Biltricide)] | 105% and 101% | 102% | 109% | 107% | 111% | 109% | 115% | 103%
CC(=O)Oc1ccccc1C(=O)O [Aspirin (Acetylsalicylic acid)] | 102% and 101% | 94% | 96.4% | 95.9% | 95.7% | 102% | 100% | 96.7%
O=c1cc(-c2ccc(O)c(O)c2)oc2cc(O)cc(O)c12 [Luteolin] | 90.8% and 84.6% | 85.5% | 65.7% | 82.6% | 53% | 57% | 67.3% | 58.9%
Cc1cc(=O)oc2c(C=O)c(O)ccc12 | 110% and 118% | 112% | 99% | 97.4% | 94.8% | 109% | 92.5% | 98.3%
Cc1ccc(NC(=O)Nc2cc(C(F)(F)F)ccc2F)cc1Nc1ccc2c(c1)NC(=O)/C2=C\c1ccc[nH]1 | 75.2% and 70.9% | 62.1% | 84.4% | 92.2% | 86.5% | 94.4% | 74.4% | 70.1%
COc1ccc(C[C@H](N)C(=O)N[C@H]2[C@@H](O)[C@H](n3cnc4c(N(C)C)ncnc43)O[C@@H]2CO)cc1 [Puromycin 2HCl] | 1.95% and 1.45% | 1.55% | 1.69% | 0.77% | 0.25% | 0.31% | 0.26% | 0.49%
C=CC[C@@H]1/C=C(\C)C[C@H](C)C[C@H](OC)[C@H]2O[C@@](O)(C(=O)C(=O)N3CCCC[C@H]3C(=O)O[C@H](/C(C)=C/[C@@H]3CC[C@@H](O)[C@H](OC)C3)[C@H](C)[C@@H](O)CC1=O)[C@H](C)C[C@@H]2OC [Tacrolimus (FK506)] | 90.3% and 93.4% | 84.9% | 94.3% | 97.2% | 92.2% | 96.3% | 91.4% | 98.2%

From the supplement of paper PMC10981050
